Measurements as given in the OligoGym collection.

Target: CAMK2N1
Experiment: pooled miR-30 sensor sort-seq; sequence = guide strand
Details: shRNA
Further: reference of the scale not given here.

| Sequence | sensor-assay potency score (higher = more potent) |
| --- | --- |
| ATCTTCAATAACAACCCGCTTG | -0.788 |
| TCTTCAATAACAACCCGCTTGC | -0.41 |
| TTCAATAACAACCCGCTTGCTC | 0.0759 |
| AATAACAACCCGCTTGCTCCGG | -0.79 |
| TTCAGCACGTCATCAATCCTAT | -0.353 |
| ATAACAACCCGCTTGCTCCGGC | -0.269 |

Target: CAMKV
Experiment: as above
Details: shRNA

| Sequence | sensor-assay potency score (higher = more potent) |
| --- | --- |
| TATCTGTCAGTCACCTCCGATG | -0.879 |
| TTTCATTGTTGAACTGAGCAGA | 0.188 |
| TTGCCTGTCGTCTTGTCCTTGG | -0.405 |
| TTCTGGAACTTCTTGCAGGTGT | -0.129 |
| TTGAACTGAGCAGAAAATCTGC | 0.22 |
| TTAAACATACTGCCCTACCTTT | -0.684 |
| TAACACAAATAACAGGGTCTTA | -0.811 |
| ATATCTGTCAGTCACCTCCGAT | -0.99 |
| TTATAGTTCTTCTTGTCGCCCA | 0.464 |
| TATAGTTCTTCTTGTCGCCCAG | -0.36 |
| TCACTGATGACAATCTTCGAGT | -1.01 |
| TTGCTTGTGTCTCGCTCCGAGT | -1.54 |

Target: CAMSAP1L1
Experiment: as above
Details: shRNA

| Sequence | sensor-assay potency score (higher = more potent) |
| --- | --- |
| TTCTGCTTTTTGATCATCCTTA | -0.157 |
| TTATCCAGTACATGACAGCGTC | -0.641 |
| TTCACCACTTCAAACCACCAGA | -0.595 |
| TTGATTTCTTCAGTTTCTGGGC | -0.439 |
| TTGTATTATGTGCTTATTGGAT | -0.942 |
| TTTTGCAGCATCACTCTTGAGA | -0.108 |
| TTGTTCATGACAACAGAGCTTA | 0.195 |
| TACACTCTCGTTATCACCCGTG | 0.34 |
| TACTTTTTCTATACTGACCATT | -0.4 |
| TACTGTATCCATATCTTCCATT | -0.745 |
| TTCAACAGGTACATCAGCCTTT | 0.426 |

Target: CAPNS2
Experiment: as above
Details: shRNA

| Sequence | sensor-assay potency score (higher = more potent) |
| --- | --- |
| TTTGTGCTTAGAAAGGACTTTG | -0.468 |
| TAAAATTCACAATTCCTCCAAC | -0.361 |
| TTGATAGACACTTGAATCAGGC | -0.108 |
| TTTGTTGAGAATATTCATCAGA | -0.0355 |
| TAGACACTTGAATCAGGCCATC | -1.43 |
| TAAAATCCATATCTCCATCTTC | -0.0154 |
| TATACTGAGCTGCTGCAGCCTC | -0.467 |
| TCTATCTCTATCCAGAGACTTG | -1.33 |
| TATCTCCATCTTCATTAGCATA | -1.87 |
| ATACTGCTTATAAACACACTGC | -0.451 |
| ATGACAGACACAATGCTCCGGC | -0.17 |
